Measurements: PubChem BioAssay (EPA / NIEHS)
Calls of active or inactive are those of the source. The calls were made as follows: active = hit-call score of the fitted dose curve at least 0.9, where 1 is the maximum; inactive = score below 0.9.

What was measured:
[1] = read-out: Interleukin-1 alpha (IL1a), IL1A (gene 3552); test: BSK_KF3CT_IL1a: BioMAP Diversity Plus: KF3CT Assay for Interleukin-1 alpha (IL1a) Biomarker Activity (AID 2283070); details: primary human keratinocytes with fibroblasts; actives raise or lower the signal
Summary of the method: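 Human keratinocyte plus foreskin fibroblast primary co-culture, sampled 24 h after chemical dosing. IL-1a measured by ELISA; responses fitted bidirectionally against DMSO baseline (negative control), so gain or loss of signal both count.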

[2] = read-out: TIMP metallopeptidase inhibitor 2 (TIMP2), TIMP2 (gene 7077); test: BSK_KF3CT_TIMP2: BioMAP Diversity Plus: KF3CT Assay for TIMP metallopeptidase inhibitor 2 (TIMP2) Biomarker Activity (AID 2283071); details: primary human keratinocytes with fibroblasts; actives raise or lower the signal
Summary of the method: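 Cells: human keratinocytes co-cultured with foreskin fibroblasts. Treat with chemical, 24 h. Measure TIMP-2 by ELISA; fit curves bidirectionally vs DMSO baseline.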

[3] = read-out: Transforming growth factor beta 1 (TGFb1), TGFB1 (gene 7040); test: BSK_KF3CT_TGFb1: BioMAP Diversity Plus: KF3CT Assay for Transforming growth factor beta 1 (TGFb1) Biomarker Activity (AID 2283072); details: primary human keratinocytes with fibroblasts; actives raise or lower the signal
Summary of the method: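 Primary human skin cells (keratinocytes, foreskin fibroblasts) were co-cultured, exposed to test chemical and sampled at 24 h. TGF-b1 levels were measured by ELISA and fitted bidirectionally relative to DMSO.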

[4] = read-out: C-C motif chemokine 2 (Homo sapiens) (UniProt P13500); test: BSK_KF3CT_MCP1: BioMAP Diversity Plus: KF3CT Assay for Monocyte Chemoattractant Protein 1 (MCP1/CCL2) Biomarker Activity (AID 2283073); details: primary human keratinocytes with fibroblasts; actives raise or lower the signal
Summary of the method: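 Keratinocytes and foreskin fibroblasts were co-cultured, dosed with chemical, and sampled 24 h later. MCP-1 was quantified by ELISA, and the endpoint was analyzed with bidirectional fitting using DMSO as negative control.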

[5] = read-out: Matrix Metallopeptidase 9 (MMP9), MMP9 (gene 4318); test: BSK_KF3CT_MMP9: BioMAP Diversity Plus: KF3CT Assay for Matrix Metallopeptidase 9 (MMP9) Biomarker Activity (AID 2283074); details: primary human keratinocytes with fibroblasts; actives raise or lower the signal;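 as to AC50: MMP9 protein level quantified by ELISA in the co-culture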
Summary of the method: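 Keratinocyte plus foreskin fibroblast human primary skin co-culture was dosed with chemical and MMP-9 was quantified by ELISA 24 h later. Bidirectional curve fitting used DMSO as negative control and activity baseline.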

[6] = read-out: urokinase plasminogen activator (uPA), PLAU (gene 5328); test: BSK_KF3CT_uPA: BioMAP Diversity Plus: KF3CT Assay for urokinase plasminogen activator (uPA) Biomarker Activity (AID 2283075); details: primary human keratinocytes with fibroblasts; actives raise or lower the signal
Summary of the method: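 Human keratinocyte plus foreskin fibroblast primary co-culture exposed to chemical for 24 h. uPA levels were quantified by ELISA, and activity was fitted bidirectionally against a DMSO negative-control baseline.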

CD40, CD40 (gene 958) [7] = test: BSK_LPS_CD40: BioMAP Diversity Plus: LPS Assay for CD40 Biomarker Activity (AID 2283076); details: primary human HUVEC with PBMC; actives raise or lower the signal
Summary of the method: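 CD40 signal, measured by ELISA, is fitted in both directions relative to DMSO vehicle. The system is an LPS-driven human vascular primary co-culture of endothelial cells and PBMC, sampled 24 h after compound addition.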

[8] = read-out: E-selectin (Homo sapiens) (UniProt P16581); test: BSK_LPS_Eselectin: BioMAP Diversity Plus: LPS Assay for Eselectin Biomarker Activity (AID 2283077); details: primary human HUVEC with PBMC; actives raise or lower the signal
Summary of the method: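 Signal of E-selectin, detected by ELISA, served as the endpoint; cells were umbilical vein endothelium with PBMC, read 24 h after treatment. DMSO defined baseline, and both increases and decreases were fitted.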

[9] = read-out: Interleukin-8 (IL8), CXCL8 (gene 3576); test: BSK_LPS_IL8: BioMAP Diversity Plus: LPS Assay for Interleukin-8 (IL8) Biomarker Activity (AID 2283078); details: primary human HUVEC with PBMC; actives raise or lower the signal
Summary of the method: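 Endothelial cells and PBMC from human donors are co-cultured, treated with chemicals and LPS, then assayed for IL-8 by ELISA after 24 h. Parallel SRB staining (0.1% SRB after 10% TCA fixation, 560 nm) flags cytotoxicity.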

[10] = BSK_LPS_SRB: Viability Assessment in the BioMAP Diversity Plus: LPS Assay (AID 2283079); details: primary human HUVEC with PBMC;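 also: total protein by sulforhodamine B absorbance as a cytotoxicity measure; measured one day after compound addition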
Summary of the method: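 Overt cytotoxicity was gauged by sulforhodamine B total-protein staining in a primary human vascular endothelial and mononuclear cell co-culture 24 h post-dosing. Activity was fitted in both directions relative to DMSO.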

[11] = read-out: Interleukin-1 alpha (IL1a), IL1A (gene 3552); test: BSK_LPS_IL1a: BioMAP Diversity Plus: LPS Assay for Interleukin-1 alpha (IL1a) Biomarker Activity (AID 2283080); details: primary human HUVEC with PBMC; actives raise or lower the signal
Summary of the method: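 Measured: IL-1 alpha via ELISA at 24 h in LPS-activated human umbilical vein endothelium–PBMC co-culture. Baseline: DMSO, bidirectional fitting.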

[12] = read-out: Monocyte Chemoattractant Protein-1 (MCP1), CCL2 (gene 6347); test: BSK_LPS_MCP1: BioMAP Diversity Plus: LPS Assay for Monocyte Chemoattractant Protein-1 (MCP1) Biomarker Activity (AID 2283081); details: primary human HUVEC with PBMC; actives raise or lower the signal;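 as to AC50: secreted MCP-1 protein quantified by ELISA in culture supernatant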
Summary of the method: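 LPS-stimulated HUVEC/PBMC co-culture; chemical, 24 h; MCP-1 by ELISA; bidirectional fit vs DMSO; cytotoxicity via SRB (0.1% stain, 10% TCA fix, 560 nm) in parallel wells.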

[13] = BSK_LPS_PGE2: BioMAP Diversity Plus: LPS Assay for Prostaglandin E2 (PGE2) Biomarker Activity (AID 2283082); details: primary human HUVEC with PBMC; actives raise or lower the signal;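 as to AC50: secreted prostaglandin E2 measured by ELISA in LPS-stimulated co-culture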
Summary of the method: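 LPS-activated HUVEC/PBMC co-culture; cmpd dosed, 24 h; PGE2 by ELISA; bidirectional fit vs DMSO; SRB (0.1%, TCA-fixed, 560 nm) in parallel plates for overt cytotox.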

[14] = read-out: Macrophage colony-stimulating factor (MCSF), CSF1 (gene 1435); test: BSK_LPS_MCSF: BioMAP Diversity Plus: LPS Assay for Macrophage colony-stimulating factor (MCSF) Biomarker Activity (AID 2283083); details: primary human HUVEC with PBMC; actives raise or lower the signal
Summary of the method: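 Compound is added to a human vascular primary co-culture of umbilical vein endothelium and blood mononuclear cells. After 24 h, M-CSF is quantified by ELISA. Signal changes are fitted in both directions against DMSO.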

[15] = read-out: Tissue Factor, F3 (gene 2152); test: BSK_LPS_TissueFactor: BioMAP Diversity Plus: LPS Assay for Tissue Factor Biomarker Activity (AID 2283084); details: primary human HUVEC with PBMC; actives raise or lower the signal
Summary of the method: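 In this co-culture system of umbilical vein endothelium with PBMC, stimulated with LPS, cell-surface CD142 is detected by ELISA at 24 h. Endpoint values derive from bidirectional fitting, DMSO serving as baseline.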

[16] = read-out: Tumor necrosis factor (Homo sapiens) (UniProt P01375); test: BSK_LPS_TNFa: BioMAP Diversity Plus: LPS Assay for Tumour Necrosis Factor alpha (TNFa) Biomarker Activity (AID 2283085); details: primary human HUVEC with PBMC; actives raise or lower the signal;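 as to AC50: TNFa protein level quantified by ELISA in the co-culture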
Summary of the method: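 Read-out is ELISA of TNFa in primary human endothelial cell–PBMC co-cultures at 24 h after compound. Activity in either direction was fitted against DMSO.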

[17] = read-out: Vascular cell adhesion molecule 1 (VCAM1), VCAM1 (gene 7412); test: BSK_LPS_VCAM1: BioMAP Diversity Plus: LPS Assay for Vascular cell adhesion molecule 1 (VCAM1) Biomarker Activity (AID 2283086); details: primary human HUVEC with PBMC; actives raise or lower the signal
Summary of the method: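 HUVEC + PBMC co-culture, LPS system; compound 24 h; VCAM-1 by ELISA; bidirectional fit vs DMSO control; parallel SRB (0.1%, TCA-fixed, 560 nm) for cytotoxicity.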

CD40, CD40 (gene 958) [18] = test: BSK_SAg_CD40: BioMAP Diversity Plus: SAg Assay for CD40 Biomarker Activity (AID 2283088); details: primary human HUVEC with PBMC; actives raise or lower the signal
Summary of the method: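 Fluorescence ELISA read-out of CD40 from umbilical vein endothelium plus peripheral blood mononuclear cells, sampled 24 h after dosing. Values come from bidirectional curve fitting with DMSO as baseline.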

CD69, CD69 (gene 969) = test: BSK_SAg_CD69: BioMAP Diversity Plus: SAg Assay for CD69 Biomarker Activity (AID 2283089); details: primary human HUVEC with PBMC; actives raise or lower the signal;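 as to AC50: cell surface CD69 protein quantified by ELISA with fluorescence detection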
Summary of the method: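 HUVEC co-cultured with PBMC were dosed with chemical, and CD69 was measured by ELISA with fluorescence read-out 24 h later. Bidirectional curve fitting used DMSO as negative control and activity baseline.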

CD38, CD38 (gene 952) = test: BSK_SAg_CD38: BioMAP Diversity Plus: SAg Assay for CD38 Biomarker Activity (AID 2283087); details: primary human HUVEC with PBMC; actives raise or lower the signal
Summary of the method: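 Human HUVEC plus PBMC co-culture stimulated with superantigen; CD38 measured by ELISA 24 h after chemical dosing. Fluorescence read-out, bidirectional fit against DMSO; cytotoxicity tracked in parallel by SRB and Alamar Blue.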

Measured: AC50

Chain of E-selectin (Homo sapiens) (P16581 whole entry, looked up): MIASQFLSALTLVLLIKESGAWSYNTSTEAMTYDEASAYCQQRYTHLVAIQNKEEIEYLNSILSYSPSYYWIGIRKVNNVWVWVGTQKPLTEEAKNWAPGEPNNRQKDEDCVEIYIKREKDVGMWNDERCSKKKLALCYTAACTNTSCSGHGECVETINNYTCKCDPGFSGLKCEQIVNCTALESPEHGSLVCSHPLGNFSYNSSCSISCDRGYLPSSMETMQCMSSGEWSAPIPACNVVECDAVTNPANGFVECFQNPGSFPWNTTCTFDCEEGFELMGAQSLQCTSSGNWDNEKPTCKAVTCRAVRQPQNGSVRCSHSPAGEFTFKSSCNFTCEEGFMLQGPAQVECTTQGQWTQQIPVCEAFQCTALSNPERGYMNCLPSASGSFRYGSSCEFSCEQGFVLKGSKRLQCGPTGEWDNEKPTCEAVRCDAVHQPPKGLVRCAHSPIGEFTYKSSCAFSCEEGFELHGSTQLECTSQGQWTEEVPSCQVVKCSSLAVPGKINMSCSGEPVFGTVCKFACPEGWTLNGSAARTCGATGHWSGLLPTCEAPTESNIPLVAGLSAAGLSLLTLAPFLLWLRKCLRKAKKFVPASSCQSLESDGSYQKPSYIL
Chain of Tumor necrosis factor (Homo sapiens) (P01375 whole entry, looked up): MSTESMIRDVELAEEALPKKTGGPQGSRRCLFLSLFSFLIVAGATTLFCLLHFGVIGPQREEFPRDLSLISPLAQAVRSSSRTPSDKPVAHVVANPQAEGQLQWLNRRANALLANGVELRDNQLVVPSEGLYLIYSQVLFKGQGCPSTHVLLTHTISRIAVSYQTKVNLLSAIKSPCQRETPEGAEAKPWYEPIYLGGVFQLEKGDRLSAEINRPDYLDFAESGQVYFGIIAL

O=P1(N(CCCl)CCCl)NCCCO1 (configuration not stated)
not listed: CD38, CD38 (gene 952)
inactive: all other assays above

COP(=O)(O)OC
not listed: CD38, CD38 (gene 952)
inactive: all other assays above

COP(N)(=S)OC
not listed: [4]
inactive: all other assays above

c1ccc2c(c1)Nc1ccccc1S2
active: [2] 27.3 µM | [13] 0.374 µM | [16] 0.148 µM | CD40, CD40 (gene 958) [18] 26.8 µM
not listed: CD40, CD40 (gene 958) [7] | CD38, CD38 (gene 952)
inactive: all other assays above

CCOc1ccc(C(C)(C)COCc2cccc(Oc3ccccc3)c2)cc1
active: [16] 1.15 µM
not listed: CD40, CD40 (gene 958) [7] | [11]
inactive: all other assays above

OCC1CO1 (configuration not stated)
not listed: [4] | CD38, CD38 (gene 952)
inactive: all other assays above

ClC(Cl)c1ccccc1
not listed: [4] | CD38, CD38 (gene 952)
inactive: all other assays above

[N-]=[N+]=[N-]
not listed: [4] | CD38, CD38 (gene 952)
inactive: all other assays above

CCOP(=S)(OCC)SCn1nnc2ccccc2c1=O
active: [14] 20 µM
not listed: CD40, CD40 (gene 958) [7] | CD38, CD38 (gene 952)
inactive: all other assays above

ClC(Cl)(Cl)c1ccccc1
not listed: CD40, CD40 (gene 958) [7]
inactive: all other assays above

O=S1(=O)OCC2C(CO1)C1(Cl)C(Cl)=C(Cl)C2(Cl)C1(Cl)Cl (configuration not stated)
active: [3] 35.6 µM | [12] 10.5 µM
not listed: [4]
inactive: all other assays above

CCOP(=S)(OCC)SCSc1ccc(Cl)cc1
active: [1] 3.12 µM | [2] 0.533 µM | [3] 0.0592 µM | [5] 0.324 µM | [6] 0.0705 µM | CD40, CD40 (gene 958) [7] 20 µM | [11] 5.31 µM | [14] 18.7 µM | [17] 13.2 µM | CD40, CD40 (gene 958) [18] 9.34 µM | CD69, CD69 (gene 969) 20 µM
inactive: [8] | [9] | [10] | [12] | [13] | [15] | [16]

ClC1=C(Cl)C2(Cl)C3C(Cl)C(Cl)CC3C1(Cl)C2(Cl)Cl (configuration not stated)
inactive: [4] | [13]
active: [1] 20 µM | [2] 26.8 µM | [3] 20 µM | [5] 13.3 µM | [6] 27.9 µM | [8] 30.4 µM | [9] 34 µM | [10] 29.9 µM | [11] 26 µM | [12] 33.2 µM | [14] 27.9 µM | [15] 31.5 µM | [16] 32.7 µM | [17] 29.2 µM | CD40, CD40 (gene 958) [18] 24.4 µM | CD69, CD69 (gene 969) 27.5 µM

CCCCN(CCCC)SN(C)C(=O)Oc1cccc2c1OC(C)(C)C2
active: [5] 13.8 µM | CD40, CD40 (gene 958) [7] 20 µM | [8] 30.8 µM | [9] 30.9 µM | [10] 28.4 µM | [11] 29.8 µM | [12] 30.9 µM | [14] 30.9 µM | [16] 35 µM | [17] 25.7 µM | CD40, CD40 (gene 958) [18] 26.2 µM | CD69, CD69 (gene 969) 27.6 µM
inactive: [1] | [2] | [3] | [6] | [13] | [15]
